Most compounds without a hit are left out; they make up all but 3.9% or so of the library.
TGFb SMAD3 inh – inhibitors of TGF-b signaling; HepG2 CAGA-GFP TGF-b/SMAD3 reporter, GFP fluorescence, 18 h; TGF-beta stimulated, 500 pg/mL final; Potency, µM (titrated, usually from 46.1 µM), inactives show at the highest dose activity, negative = inhibition, actives largely listed as inhibitors; hit rate 1.2% among 410,000; AID 588855; also: % is scaled to controls: 0 for no effect and ±100 for the full control effect; nearly all actives have a fitted effect of over 65% in size
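HEPG2 CAGA-GFP cells (1000/well, DMEM with 1% FBS) were pre-incubated 2 h at 37 degrees C, given compound by pin tool, then stimulated with TGF-beta at 500 pg/mL final for 18 h before per-cell GFP fluorescence imaging.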
HepG2 tox – counter-screen for TGF-b inhibitors: cytotoxicity in HepG2 cells; HepG2 CAGA-GFP viability, ATP luminescence, 18 h; Potency, µM (series often up to 46.1 µM), for the others: at the highest dose activity change, negative = cytotoxicity, usual class: cytotoxic; hit rate 0.76% among 410,000; AID 588856
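HepG2 CAGA-GFP cells (1000/well, DMEM with 1% FBS) received compound, then TGF-beta at 500 pg/mL final, and were incubated 18 hours at 37 degrees C. Viability was read by CellTiter-Glo luminescence. Media-only wells were set as complete cell-killing and DMSO as no toxicity.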
HT1080 IDH1KD tx – HT-1080 IDH1 knockdown cell toxicity (counter line). HT-1080 IDH1 knockdown viability, ATP luminescence, 48 h. Potency, µM (doses to about 46.1 µM), for inactives: top-dose activity, negative = toxicity, most hits filed as cytotoxic. hit rate 2% among 360,000;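 also: 0% = DMSO wells and -100% = cell-free medium wells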
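% activity derives from luminescence (CellTiter-Glo), normalised to DMSO and no-cell wells. HT-1080-IDH1KD cells, 750/well, had 48 h compound exposure at 37 °C.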
ATXN viability – reduces viability in counter-screen for ATXN expression inhibitors. S2 cells (HEK-293 line with an ATXN2-luciferase reporter) viability, CellTiter-Fluor protease fluorescence, 24 h. Potency, µM (titrated, usually from 56.7 µM), usual class: cytotoxic. hit rate 0.49% among 400,000. AID 651635; also: nearly all actives have a fitted effect of over 40% in size
ATXN2 expr inh – ATXN2 expression inhibition; HEK-293 ATXN2-luciferase reporter, luminescence, 24 h; Potency, µM (series often up to 57 µM), inactives show at the top dose activity change, negative = inhibition, actives largely listed as inhibitors; hit rate 0.72% among 360,000; also: % is scaled to controls: 0 for no effect and ±100 for the full control effect; nearly all actives have a fitted effect of over 55% in size
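ATXN2-luciferase reporter cells (luciferase flanked by upstream and downstream ATXN2 gene portions) were treated 24 h at 37 °C with compounds at up to 57 uM. SteadyGlo luminescence gave expression; GF-AFC fluorescence gave viability.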
HT1080NT lethal – kills 2HG-producing HT-1080-NT fibrosarcoma cells; HT-1080-NT fibrosarcoma viability, CellTiter-Glo ATP luminescence, 48 h; Potency, µM (series often up to 46.1 µM), inactives show top-dose activity, negative = less viability, hits mostly cytotoxic; hit rate 1.6% among 360,000;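 also: NT is the 2HG producing partner of a matched IDH1 knockdown line; 0% = DMSO-treated cells and -100% = media-only wells without cells; nearly all actives have a fitted effect of over 55% in size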
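750 cells/well, RPMI + 5% FBS; 2 h settle, compound pin-transfer, 48 h at 37 degrees C. CellTiter-Glo 10 min RT, luminescence. Normalized to DMSO and media-only wells.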
The depositor's hits bear a star; i = inactive; ? = inconclusive; nt = not tested or not shown; ! = not confirmed by another sample; [ ] = another dose, or the depositor's remark. Calls follow the shape of the dose curve; as a rule, active = well fitted curve in the direction sought with a large enough effect; inconclusive = small, poorly fitted or top-dose-only effect, or another doubt; inactive = no such curve, though single readings can be large; an effect the other way counts as inactive or inconclusive. Potency is read from the fitted curve at half-maximal effect.

SMILES	TGFb SMAD3 inh	HepG2 tox	HT1080 IDH1KD tx	ATXN viability	ATXN2 expr inh	HT1080NT lethal
CCN1C(=O)c2ccccc2Sc2ccc(NC(=O)Nc3ccc(Br)c(C)c3)cc21	?	-2%	nt	?	?	nt
CC(C)(C)c1csc(NC(=O)Nc2ccccc2)n1	?	-46%	?	i	65%[11.3 µM]	?
NCC(=O)c1ccc(Cl)c(Cl)c1	?	-46%	nt	nt	nt	nt
COC1C(C)OC(OC2CC(C)(O)Cc3cc4c(c(O)c32)C(=O)c2c(O)cc3c(c2C4=O)OC2OC3(C)C(O)C(N(C)C)C2O)C(OC)C1(C)OC (configuration not stated)	2µM*	30%	16µM*	?	?	?
COc1ccccc1CNC(=O)CCS(=O)(=O)c1ccc2c(c1)oc(=O)n2C	-7%	-35%	nt	i	1%	nt
C=CCc1ccccc1OCCn1c(C2CC(=O)N(Cc3ccc(F)cc3)C2)nc2ccccc21 (configuration not stated)	16µM*	-108%	nt	nt	?	nt
Nc1c(Br)cc2c3c(cccc13)-c1ccccc1-2	63%	16µM*	?	i	2%	-28%
O=C(NC1CCCCCC1)c1ccc[nH]c1=S	?	2%	-6%	i	23%	-5%
CCOC(=O)Cn1cc(C(=O)c2ccccc2F)c2ccccc21	3%	0%	4%	?	8%	5%
O=c1[nH]c(=S)[nH]c(O)c1/C=C1/C=c2ccccc2=N1	13µM*	-42%	?	i	-14%	?
CCCCCCCCCCCCCCCC[n+]1ccccc1	16µM*	20µM*!	10µM*	20µM*	32µM*!	12µM*
CCCCn1nnnc1C(CCc1ccccc1)N1CCC(n2c(=O)[nH]c3ccccc32)CC1 (configuration not stated)	?	1%	?	?	?	?
CC(C)Oc1ccc(CNC(=O)Oc2ccccc2)cc1	-21%	-21%	?	?	?	-3%
COc1nc(C)nc(Cl)c1NC1=NCCN1	5%	-17%	0%	i	-10%	?
CCc1nc2ccc(C(=O)N3CCN(C(=O)c4ccco4)CC3)cn2c1N(C)Cc1ccc(OC)cc1	?	-3%	2%	i	8%	?
O=Cc1cn(Cc2cccc([N+](=O)[O-])c2)c2ccccc12	0.71µM*	-46%	-4%	?	0.45µM*	-16%
CCOC(=O)Cn1cc([N+](=O)[O-])nc1[N+](=O)[O-]	?	11µM*	-2%	i	8%	-2%
C=C1C(C)C2C(Cc3ccccc3)NC(=O)C23OC(=O)/C=C/C(O)CCCC(C)C/C=C/C3C1O (configuration not stated)	-10%	-33%	8.2µM*	?	-11%	?
CCOc1ccc(-c2cc(C)[n+](CCc3ccc(OC)c(OC)c3)c(-c3ccc(OCC)cc3)c2)cc1	?	-35%	16µM*	?	?	21µM*
Cc1oc(-c2ccc(Cl)cc2)nc1CN1C(=O)CN=C(c2ccccc2)c2ccccc21	20µM*	-94%	nt	?	?	nt
C[C@H]1CN([C@@H](C)CO)C(=O)c2cccc(NC(=O)c3ccc(-c4nccs4)cc3)c2O[C@@H]1CN(C)C(=O)Nc1cccc2ccccc12	13%	-1%	-10%	i	-2%	-8%

Assay outcomes from PubChem.
